Assay [1] has as its target Estrogen receptor (Homo sapiens) (UniProt P03372). Kind of assay: qHTS assay for small molecule agonists of estrogen receptor alpha signaling (AID 588514; calls by dose curve;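 further: 0% = vehicle only and 100% = reference agonist; nearly all actives have a fitted effect of over 70% in size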). An outline of the steps: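 Efficacy is expressed against 20 nM 17-beta-estradiol (100%) and DMSO basal (0%); EC50 from Hill equation. Assay: beta-lactamase reporter in ER-alpha-UAS-bla HEK 293 cells, 18 h compound incubation, CCF4 detection.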

In assay [2] the target is Cytochrome P450 2C19 (Homo sapiens) (UniProt P33261). Kind of assay: qHTS Assay for Inhibitors and Substrates of Cytochrome P450 2C19 (AID 899). Further: nearly all actives have a fitted effect of over 60% in size. Further: potency means the concentration at half of the fitted maximal effect. An outline of the steps: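 Signal comes from luciferase acting on luciferin released by CYP2C19-mediated hydroxylation of Luciferin-H EGE, 10uM (KM). Assay mix: 5nM enzyme, 50mM KPO4; 60 min at 37C with NADPH regeneration. Data normalized against 57uM ketoconazole.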
Cytochrome P450 2C19 (Homo sapiens), sequence (P33261 whole entry, looked up): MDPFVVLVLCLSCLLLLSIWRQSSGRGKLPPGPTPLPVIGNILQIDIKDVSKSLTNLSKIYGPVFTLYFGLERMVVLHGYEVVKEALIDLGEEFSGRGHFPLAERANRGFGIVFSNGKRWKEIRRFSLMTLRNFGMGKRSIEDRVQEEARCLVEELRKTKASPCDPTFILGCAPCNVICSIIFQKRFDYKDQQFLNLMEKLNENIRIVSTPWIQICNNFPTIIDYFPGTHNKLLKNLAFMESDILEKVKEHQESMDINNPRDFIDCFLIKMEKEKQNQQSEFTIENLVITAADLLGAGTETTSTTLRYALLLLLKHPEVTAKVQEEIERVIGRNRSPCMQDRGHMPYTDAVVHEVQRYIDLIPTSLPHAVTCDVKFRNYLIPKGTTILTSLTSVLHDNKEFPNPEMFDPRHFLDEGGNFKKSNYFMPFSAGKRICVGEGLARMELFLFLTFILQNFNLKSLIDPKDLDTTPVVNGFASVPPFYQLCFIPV
For orientation: In qHTS, concentration-response curves come from the screen itself.

Assay [3] has as its target ATP-dependent 6-phosphofructokinase (Trypanosoma brucei brucei) (UniProt O15648). Kind of assay: qHTS Assay to Find Inhibitors of T. brucei phosphofructokinase: hit validation (AID 492961).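 Further: luminescence reports ADP formed as PFK phosphorylates fructose-6-phosphate with ATP; series mostly up to about 51 µM; on the % scale 0 is the no-effect control and ±100 the full control effect.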 An outline of the steps: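 Inhibition of parasite PFK is measured as reduced ADP formation, quantified via luciferase after ATP depletion. Assay used 0.1 mM ATP, 0.5 mM F6P, 1.25 nM enzyme, 45 min incubation.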

Assay [4] concerns the target Alpha-galactosidase (Coffea arabica) (UniProt Q42656). Kind of assay: Counterscreen for Glucocerebrosidase Inhibitors: qHTS Assay for Coffee Bean alpha-Galactosidase at pH 4.5 (AID 957).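 Further: series mostly up to about 77 µM; plate controls were enzyme alone for no effect and no enzyme for full effect.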 An outline of the steps: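 Enzyme is added first (2 nM final), then compounds titrated from 0.7 nM to 77 uM, then 80 uM 4-methylumbelliferyl alpha-D-galactopyranoside; after 20 min at room temperature a pH 10 NaOH/glycine stop precedes fluorescence reading at 365/440 nm.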
In general terms: The purpose of a counterscreen is to sort out artefacts and off-target activity.

Assay [5] has the same target. Kind of assay: Counterscreen for Glucocerebrosidase Inhibitors: qHTS Assay for Coffee Bean alpha-Galactosidase at pH 5.9 (AID 998).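 Further: plate controls were uninhibited enzyme for no effect and no-enzyme basal signal for full effect.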 An outline of the steps: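 Enzyme 2 nM + cpd (0.7 nM–77 uM titration) + 4-MU-alpha-Gal 80 uM, pH 5.9 citrate/Tween-20, RT 20 min, NaOH/glycine stop pH 10, fluor 365/440. Normalized to no-enzyme and full-activity controls; Hill-fit AC50.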

The target in assay [6] is Cytochrome P450 2C9 (Homo sapiens) (UniProt P11712). Kind of assay: qHTS Assay for Inhibitors and Substrates of Cytochrome P450 2C9 (AID 883). Further: nearly all actives have a fitted effect of over 60% in size. Further: potency means the concentration at half of the fitted maximal effect. An outline of the steps:
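Signal: luciferase luminescence reporting luciferin produced by CYP2C9. Conditions: 10nM enzyme, Luciferin-H 100uM at KM, 25mM KPO4, 37C, 60 min NADPH-driven reaction. Reference: 57uM sulphaphenazole as 100% inhibition.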

For assay [7], the target named is Guanine nucleotide-binding protein G(i) subunit alpha-1 (Homo sapiens) (UniProt P63096). Kind of assay: qHTS Assay for Inhibitors of RGS12 GoLoco Motif Activity (Green Fluorophore) (AID 879).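 Further: 0% = labeled peptide with Gαi1 and full inhibition = labeled peptide alone without protein; negative values mean loss of peptide binding seen as reduced polarization.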 An outline of the steps: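 A drop in FITC polarization marked displacement of the FITC-tagged RGS12 GoLoco peptide (10 nM) from Gαi1 (50 nM). Compounds were incubated 10 min at room temperature in Tris pH 7.5 buffer containing 150 mM NaCl, 0.1 mM GDP and 0.05% NP40; unlabeled peptide titration served as control.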
Guanine nucleotide-binding protein G(i) subunit alpha-1 (Homo sapiens), sequence (P63096 whole entry, looked up): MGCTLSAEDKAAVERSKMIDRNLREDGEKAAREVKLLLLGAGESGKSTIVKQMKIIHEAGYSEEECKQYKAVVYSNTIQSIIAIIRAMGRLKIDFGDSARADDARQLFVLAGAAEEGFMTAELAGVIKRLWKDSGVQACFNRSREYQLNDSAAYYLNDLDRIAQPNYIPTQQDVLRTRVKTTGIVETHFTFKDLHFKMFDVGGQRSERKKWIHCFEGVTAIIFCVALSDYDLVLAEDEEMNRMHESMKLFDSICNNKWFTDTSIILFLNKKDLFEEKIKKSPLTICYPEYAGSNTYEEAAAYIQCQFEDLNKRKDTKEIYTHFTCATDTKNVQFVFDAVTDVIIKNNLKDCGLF

Assay [8] concerns the target Muscarinic acetylcholine receptor M1 (Rattus norvegicus) (UniProt P08482). Kind of assay: qHTS Assay for Antagonists of Acetylcholine Muscarinic M1 Receptor: Measurement of IP-One Response (AID 944). Further: nearly all actives have a fitted effect of over 75% in size. Further: potency means the concentration at half of the fitted maximal effect. An outline of the steps: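 Antagonist mode with rat M1 receptor transfected into CHO cells. Compound is added first for 10 min, carbachol at its EC80 follows for 30 min, and lysis reagents then allow TR-FRET detection of accumulated IP1.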

The target in assay [9] is Pyruvate kinase (Leishmania mexicana) (UniProt Q27686). Kind of assay: qHTS Validation Assay for Inhibitors of Leishmania Mexicana Pyruvate Kinase (AID 945).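 Further: 0% = DMSO only neutral control wells.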 An outline of the steps: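 qHTS eight-point titrations against 0.2 nM LmPYK (E451W) in imidazole buffer pH 7.2 with 0.5 mM PEP, 0.1 mM ADP; 1 h, room temperature. Readout: PKLight luminescence, normalized to neutral DMSO wells.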
Pyruvate kinase (Leishmania mexicana), sequence (Q27686 2-499 E452W): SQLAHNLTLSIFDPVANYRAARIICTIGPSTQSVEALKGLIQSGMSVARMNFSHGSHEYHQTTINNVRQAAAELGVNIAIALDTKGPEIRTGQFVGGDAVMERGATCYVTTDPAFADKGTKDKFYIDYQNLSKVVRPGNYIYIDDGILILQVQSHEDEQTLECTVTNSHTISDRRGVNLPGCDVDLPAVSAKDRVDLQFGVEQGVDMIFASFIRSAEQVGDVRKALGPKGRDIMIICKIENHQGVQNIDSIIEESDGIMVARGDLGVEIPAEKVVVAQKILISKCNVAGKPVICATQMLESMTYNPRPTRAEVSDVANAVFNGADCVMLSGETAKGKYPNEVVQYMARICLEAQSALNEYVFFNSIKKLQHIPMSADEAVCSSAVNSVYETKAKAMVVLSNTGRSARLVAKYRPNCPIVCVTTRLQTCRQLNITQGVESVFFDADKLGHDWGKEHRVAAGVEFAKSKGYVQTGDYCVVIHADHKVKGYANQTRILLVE

The target in assay [10] is Alpha-galactosidase A (Homo sapiens) (UniProt P06280). Kind of assay: Counterscreen for Glucocerebrosidase Inhibitors: qHTS Assay for Human alpha-Galactosidase at pH 4.5 (AID 992). Further: 0% is about no effect. An outline of the steps: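 Fluorogenic 1536-well qHTS at pH 4.5 (citrate, Tween-20): 2 nM enzyme, 80 uM 4-MU-alpha-galactoside, 20 min room temperature, NaOH/glycine stop. Titration 0.7 nM to 77 uM, data normalized to no-enzyme and full-activity controls, Hill-fitted AC50.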
Alpha-galactosidase A (Homo sapiens), sequence (P06280 whole entry, looked up): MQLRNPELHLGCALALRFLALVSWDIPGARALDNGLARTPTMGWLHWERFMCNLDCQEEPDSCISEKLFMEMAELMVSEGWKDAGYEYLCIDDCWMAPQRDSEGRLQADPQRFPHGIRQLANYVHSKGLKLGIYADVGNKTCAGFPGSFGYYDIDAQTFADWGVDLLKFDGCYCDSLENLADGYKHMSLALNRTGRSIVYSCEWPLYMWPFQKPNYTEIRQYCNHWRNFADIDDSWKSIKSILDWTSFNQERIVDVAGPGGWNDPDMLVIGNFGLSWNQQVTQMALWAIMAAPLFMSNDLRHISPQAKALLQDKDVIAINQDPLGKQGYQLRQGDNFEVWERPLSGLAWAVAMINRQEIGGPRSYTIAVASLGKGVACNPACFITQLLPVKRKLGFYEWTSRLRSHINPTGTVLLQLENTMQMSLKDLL

In assay [11] the target is alpha-glucosidase (Oryza sativa, rice) (UniProt Q653V4). Kind of assay: Counterscreen for Glucocerebrosidase Inhibitors: qHTS Assay for Rice alpha-Glucosidase at pH 5.0 (AID 997).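 Further: 0% = full activity with enzyme and -100% = basal without enzyme.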 The essentials: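 Endpoint fluorogenic assay at pH 5.0: compounds (0.7 nM to 77 uM) titrated against 4 nM rice enzyme and 400 uM 4-MU-alpha-glucoside for 20 min at room temperature; NaOH/glycine stop, read ex 365/em 440 nm, Hill-fitted AC50.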

A short description of assay [12]: S16 Schwann cell viability assay (CellTiter-Glo assay) (AID 624031).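 Further: native untransfected S16 rat Schwann cells; series mostly up to about 58 µM; plate controls were DMSO-treated cells for no effect and cell-free wells for full effect; nearly all actives have a fitted effect of over 70% in size.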 The essentials:
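Counter-screen for cytotoxicity: parental S16 rat Schwann cells lacking the PMP22 reporters, treated 24 h with compound, viability from cellular ATP by CellTiter-Glo luminescence, normalized to DMSO (0%) and no-cell wells.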

Assay [13] can be described thus: qHTS assay for environmental chemicals that activate the Aryl hydrocarbon Receptor (AhR) signaling pathway (AID 651777). Further: % of control where 0% means no effect; nearly all actives have a fitted effect of over 15% in size. The following applies: 1A2-DRE human hepatoma cells, luciferase, 24 h; activation: stronger effect = higher value. An outline of the steps: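 Quantitative HTS in stably transfected human liver-derived cells whose luciferase gene sits downstream of the CYP1A2 promoter and dioxin response element. After 24 hr exposure at 37 C, One-Glo luminescence was measured.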

Assay [14] in a line: qHTS assay for small molecule activators of the human pregnane X receptor (PXR) signaling pathway (AID 720659; call rule not given here; further: 0% is about no effect).
Assay [15] deals with Glucocorticoid receptor (Homo sapiens) (UniProt P04150). Kind of assay: qHTS assay for small molecule agonists of glucocorticoid receptor signaling (AID 588532; active means well fitted curve in the direction sought with a large enough effect in the signal ratio, with a control signal flat; the % refers to the signal ratio;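 further: 100% = dexamethasone at 0.1 µM and 0% = DMSO only wells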). The following applies: HeLa MMTV-bla, beta-lactamase ratio, agonist, 18 h; stronger effect = higher value; percent of dexamethasone control, DMSO zero. The essentials:
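HeLa GRE-bla reporter cells; 18 h compound exposure at 37 C; 2 h CCF4 loading at room temperature; fluorescence at 460 and 530 nm; EC50 by Hill equation.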

Assay [16] shares this target. Kind of assay: qHTS assay for small molecule antagonists of glucocorticoid receptor signaling (AID 588533; active means well fitted inhibition curve with a large enough effect in the signal ratio, with a control signal flat, not every such curve was filed as active; the % refers to the signal ratio;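 further: cells stimulated with 2 nM dexamethasone as agonist; on the % scale 0 is the no-effect control and ±100 the full control effect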). The essentials: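 Antagonist-mode qHTS: compound titrations added to GRE-bla HeLa cells, then dexamethasone 2 nM final; 18 h, 37 C. CCF4 FRET fluorescence normalized to dexamethasone and DMSO; IC50 from Hill fit.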
Assay [17] has as its target Peroxisome proliferator-activated receptor gamma (Homo sapiens) (UniProt P37231). Kind of assay: qHTS assay for small molecule agonists of peroxisome proliferator-activated receptor gamma signaling (AID 588536; active means well fitted curve in the direction sought with a large enough effect in the signal ratio, with a control signal flat, not every such curve was filed as active; the % refers to the signal ratio;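 further: 0% = DMSO basal wells and 100% = rosiglitazone at 2 µM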). The essentials: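 This is an agonist-mode beta-lactamase reporter assay in HEK293 PPAR-gamma-UAS-bla cells with 1% charcoal/dextran FBS. Compound titrations ran 16 h at 37 C before CCF4 detection. EC50 and efficacy are Hill fits scaled to 2 uM rosiglitazone (100%) and DMSO basal.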

Potency, outcome and activation data for 20 compounds are collected here from PubChem BioAssay (NCATS).

SMILES strings stand for the structures. Several values for one entry are separate records, joined by “and”; a condition that tells them apart may be missing. Equal entries are not always repeated. Values without a mark were called inactive. Results filed as inconclusive are left out. Activity calls are given as the source filed them. Unless noted, the call rests on the fitted dose curve; in most records, active means well fitted curve in the direction sought with a large enough effect; inconclusive means small, poorly fitted or top-dose-only effect, or another doubt; inactive means no such curve, though single readings can be large; an effect the other way counts as inactive or inconclusive.

Muscarinic acetylcholine receptor M1 (Rattus norvegicus), sequence (P08482 whole entry, looked up): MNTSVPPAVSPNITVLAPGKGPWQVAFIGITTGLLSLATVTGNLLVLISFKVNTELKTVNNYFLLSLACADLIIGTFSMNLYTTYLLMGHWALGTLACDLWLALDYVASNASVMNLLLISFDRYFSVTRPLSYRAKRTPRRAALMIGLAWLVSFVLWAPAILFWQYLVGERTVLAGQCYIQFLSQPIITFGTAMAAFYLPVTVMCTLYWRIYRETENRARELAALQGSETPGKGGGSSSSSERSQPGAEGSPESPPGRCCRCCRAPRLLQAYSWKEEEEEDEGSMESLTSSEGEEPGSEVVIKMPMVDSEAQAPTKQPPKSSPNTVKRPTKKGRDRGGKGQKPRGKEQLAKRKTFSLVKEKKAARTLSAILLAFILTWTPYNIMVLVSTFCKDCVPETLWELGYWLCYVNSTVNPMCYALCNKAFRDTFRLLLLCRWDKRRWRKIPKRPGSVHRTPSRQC
Alpha-galactosidase (Coffea arabica), sequence (Q42656 whole entry, looked up): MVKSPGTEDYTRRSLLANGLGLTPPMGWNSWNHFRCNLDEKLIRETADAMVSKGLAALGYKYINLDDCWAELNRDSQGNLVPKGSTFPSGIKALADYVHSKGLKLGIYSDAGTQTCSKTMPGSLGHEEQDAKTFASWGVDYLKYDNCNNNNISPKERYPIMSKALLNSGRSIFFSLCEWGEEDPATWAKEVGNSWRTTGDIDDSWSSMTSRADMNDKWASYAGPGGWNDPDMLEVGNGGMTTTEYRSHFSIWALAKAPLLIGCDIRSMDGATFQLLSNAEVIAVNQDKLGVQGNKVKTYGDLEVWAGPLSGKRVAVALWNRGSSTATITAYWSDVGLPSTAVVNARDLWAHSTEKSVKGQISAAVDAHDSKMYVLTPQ
Estrogen receptor (Homo sapiens), sequence (P03372 whole entry, looked up): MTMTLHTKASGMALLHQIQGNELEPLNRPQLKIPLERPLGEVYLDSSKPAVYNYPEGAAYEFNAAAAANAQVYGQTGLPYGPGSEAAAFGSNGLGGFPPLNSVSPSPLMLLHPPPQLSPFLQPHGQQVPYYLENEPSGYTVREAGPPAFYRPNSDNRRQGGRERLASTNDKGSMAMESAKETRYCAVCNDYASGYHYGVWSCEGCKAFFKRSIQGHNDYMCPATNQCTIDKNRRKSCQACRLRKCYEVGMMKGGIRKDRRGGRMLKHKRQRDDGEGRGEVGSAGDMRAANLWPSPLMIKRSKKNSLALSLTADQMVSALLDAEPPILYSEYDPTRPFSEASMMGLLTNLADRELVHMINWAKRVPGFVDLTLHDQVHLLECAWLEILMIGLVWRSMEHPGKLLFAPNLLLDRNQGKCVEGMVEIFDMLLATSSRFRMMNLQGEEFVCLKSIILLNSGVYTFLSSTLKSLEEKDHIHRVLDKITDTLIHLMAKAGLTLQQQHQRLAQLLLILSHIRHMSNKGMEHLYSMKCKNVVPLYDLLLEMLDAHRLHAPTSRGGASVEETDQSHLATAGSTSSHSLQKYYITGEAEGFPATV
Cytochrome P450 2C9 (Homo sapiens), sequence (P11712 whole entry, looked up): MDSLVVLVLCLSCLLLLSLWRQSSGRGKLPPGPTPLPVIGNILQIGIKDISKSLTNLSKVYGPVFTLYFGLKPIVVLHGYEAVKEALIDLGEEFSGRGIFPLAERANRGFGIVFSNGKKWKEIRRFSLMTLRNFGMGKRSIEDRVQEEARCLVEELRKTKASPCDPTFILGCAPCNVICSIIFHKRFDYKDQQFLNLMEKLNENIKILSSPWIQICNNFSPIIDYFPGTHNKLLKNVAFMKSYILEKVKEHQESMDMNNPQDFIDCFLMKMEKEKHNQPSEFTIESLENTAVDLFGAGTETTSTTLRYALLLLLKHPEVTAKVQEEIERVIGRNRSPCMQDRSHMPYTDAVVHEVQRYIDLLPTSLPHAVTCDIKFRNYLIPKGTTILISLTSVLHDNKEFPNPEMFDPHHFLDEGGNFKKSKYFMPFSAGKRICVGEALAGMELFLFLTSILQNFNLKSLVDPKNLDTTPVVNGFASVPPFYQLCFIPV
Glucocorticoid receptor (Homo sapiens), sequence (P04150 whole entry, looked up): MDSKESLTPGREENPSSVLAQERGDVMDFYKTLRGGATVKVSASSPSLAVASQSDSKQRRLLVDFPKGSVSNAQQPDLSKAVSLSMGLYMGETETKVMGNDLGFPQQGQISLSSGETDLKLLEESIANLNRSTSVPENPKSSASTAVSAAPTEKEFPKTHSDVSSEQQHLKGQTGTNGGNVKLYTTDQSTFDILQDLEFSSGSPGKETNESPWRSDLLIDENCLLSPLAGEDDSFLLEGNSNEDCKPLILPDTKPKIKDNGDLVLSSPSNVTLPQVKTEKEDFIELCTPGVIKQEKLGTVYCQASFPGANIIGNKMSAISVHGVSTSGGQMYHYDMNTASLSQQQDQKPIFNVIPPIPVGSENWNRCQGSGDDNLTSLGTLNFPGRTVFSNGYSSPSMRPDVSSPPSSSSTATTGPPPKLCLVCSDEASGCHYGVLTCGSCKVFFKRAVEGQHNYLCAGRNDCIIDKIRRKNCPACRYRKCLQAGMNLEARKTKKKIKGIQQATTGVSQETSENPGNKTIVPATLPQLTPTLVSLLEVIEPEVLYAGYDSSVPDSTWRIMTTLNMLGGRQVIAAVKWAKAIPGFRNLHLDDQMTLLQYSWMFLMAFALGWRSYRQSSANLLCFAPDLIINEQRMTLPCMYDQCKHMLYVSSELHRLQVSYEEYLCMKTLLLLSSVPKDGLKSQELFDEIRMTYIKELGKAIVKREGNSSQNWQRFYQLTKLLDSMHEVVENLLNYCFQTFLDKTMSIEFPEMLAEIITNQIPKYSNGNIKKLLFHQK
ATP-dependent 6-phosphofructokinase (Trypanosoma brucei brucei), sequence (O15648 whole entry, looked up): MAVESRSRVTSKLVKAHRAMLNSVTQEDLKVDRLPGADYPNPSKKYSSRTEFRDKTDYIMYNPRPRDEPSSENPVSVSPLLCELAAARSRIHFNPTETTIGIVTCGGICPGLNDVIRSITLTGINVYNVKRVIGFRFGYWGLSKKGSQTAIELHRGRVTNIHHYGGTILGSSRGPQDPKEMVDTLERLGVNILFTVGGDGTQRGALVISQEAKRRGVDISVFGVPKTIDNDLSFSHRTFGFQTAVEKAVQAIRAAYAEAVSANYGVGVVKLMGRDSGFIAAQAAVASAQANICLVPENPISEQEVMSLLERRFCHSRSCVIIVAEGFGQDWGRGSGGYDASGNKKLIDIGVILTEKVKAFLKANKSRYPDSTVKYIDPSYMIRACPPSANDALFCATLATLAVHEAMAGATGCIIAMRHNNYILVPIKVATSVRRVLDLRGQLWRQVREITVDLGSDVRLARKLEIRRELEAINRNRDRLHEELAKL

Turning to `CNC(=O)N(C)c1nnc(C(C)(C)C)s1`, the Potency entry in [1] is “inactive”.
For `COc1cc2c(cc1O)C[C@H]1c3c(cc(O)c(OC)c3-2)CCN1C`, the Potency result in [2] was “inactive”.
With `C[C@@H]1O[C@H](O[C@@H]2C=C3CC[C@H]4[C@@H](CC[C@]5(C)[C@@H](c6ccc(=O)oc6)CC[C@]45O)[C@@]3(C)CC2)[C@@H](O)[C@H](O)[C@@H]1O`, the Potency entry in assay [3] was “inactive”.
In the case of `CC[C@H]1C(=O)OC[C@H]1Cc1cncn1C`, the compound was called inactive in assay [4] and in assay [5].
In the case of `CN1[C@@H]2CC[C@H]1CC(O)C2` (some centres not stated), the Potency result in assay [6] was “inactive”.
Take `CO[C@@H](C)[C@](O)(C(=O)OCC1=CCN2CC[C@@H](O)[C@H]12)C(C)C`: in assay [2], the Potency result was “inactive”.
With `CN1CC[C@]2(C)c3cc(O)ccc3N(C)[C@@H]12`, the compound was classed as inactive in assay [7], in assay [4], in assay [10], in assay [11] and in assay [5]. Besides, the Potency is 25.1 µM (active) in assay [6] and 12.6 µM (active) in [2]. In addition, the Potency result in [8] and in assay [9] was “inactive” each time.
In the case of `CC(C)N(CC[C@@](C(N)=O)(c1ccccc1)c1ccccn1)C(C)C`, the call in assay [7], in assay [4], in assay [10], in assay [11] and in assay [5] was inactive. Further, the Potency in [8] was 5.62 µM (active) and 6.31 µM (active). The Potency result in [9] and in assay [12] was “inactive” throughout.
As for `CN1Cc2c(ccc3c2OCO3)[C@@H]2[C@@H](O)Cc3cc4c(cc3[C@@H]21)OCO4`, the Potency result in assay [6] is “inactive”.
For `COc1cc2c(cc1OC)[C@@]13CCN4CC5=CCOC6CC(=O)N2C1[C@H]6[C@@H]5C[C@@H]43` (some centres not stated), in assay [12], the Potency entry is “inactive”.
Regarding `CNC(=O)CSP(=S)(OC)OC`, the Potency entry in assay [1] is “inactive”. Also, the activation in assay [13] was 0.301% and 4.06%. Besides, the outcome in assay [14] was inactive.
For the compound `c1cncc([C@H]2CCCCN2)c1`, the Potency in assay [6] was 7.94 µM (active); in [2] it was 5.01 µM (active).
Consider `C[N+]1=Cc2cc3c(cc2CC1)OCO3`, for which the Potency entry in assay [6] and in assay [2] was “inactive” in each case.
Turning to `COc1cc2c(c(OC)c1OC)-c1ccc(O)c(=O)cc1[C@@H](NC(C)=O)CC2`, the Potency entry in assay [6] and in assay [2] was “inactive” in each case.
For `O=C1C=C2C=C[C@H]3C[C@@]2(O1)[C@H]1CCCCN31`, the Potency entry in assay [6] and in assay [2] was “inactive” in each case.
Take `O=C1C=C2C=CC3C[C@@]2(O1)C1CCCCN31` (some centres not stated): the Potency entry in assay [3] was “inactive”.
On to `CCCCCCCCCc1ccc(O)cc1`, for which, in [13], the activation was 10.9% and 1.36%.
For the compound `O=C1C(Cl)=C(Cl)C(=O)C(Cl)=C1Cl`, in [14], the compound was called inactive.
On to `C[C@@]12CC[C@H](O)C[C@@H]1CC[C@H]1[C@@H]2C[C@@H](O)[C@]2(C)[C@@H](C3=CC(=O)OC3)CC[C@]12O`, for which, in assay [2], the Potency entry was “inactive”.
For the compound `N#Cc1c(Cl)cccc1Cl`, the Potency result in assay [1] and in assay [16] was “inactive” in each case. In addition, the activation is 0.597% in [15] and -0.167% in [13]. For the same compound, the call in assay [17] and in assay [14] was inactive.
